Results taken from ChEMBL document CHEMBL3988442, “University of Dundee, Small-Polar-MMV Screening Library” (2021).
Among all 38,000 compounds or so, about 1,200 (3.2%) showed an effect of 50% or more. The median lay at about -58%. What follows is part of a selection rich in strong results, with near analogues and random picks from the rest.

test system: Plasmodium falciparum; experiment: Calibr Malaria Delayed Death Assay SOP; format: functional, organism-based; parameters: scale not given: in the data most compounds retested in dose-response had high values; conditions: concentration 4.99e-06 (unit not given; other assays of the set use mol/L)

First: C[C@@H]1CN(c2nc3c(cc2C(N)=O)CCC3)C[C@@]1(O)C1CCC1
Second: Cc1ccnc(OC[C@]23COC[C@H]2CN(C(=O)C2=CCCCC2)C3)n1
The “Percent Effect” value of the first is lower: -102.5% for the first, -29.48% for the second.

Going from `O=C(Nc1cccnc1-n1cc(Cl)cn1)C1CCCCC1` to `Fc1ccc(CN2CCCCC2Cn2cncn2)c2ncccc12` (stereo not given), the “Percent Effect” value rises from -29.97% to 64.52%.

First: CCOC(=O)C(C)NC(=O)N1CCN(c2nc3ccccc3n2C)CC1 (stereo not given)
Second: Cc1cccc(S(=O)(=O)NCC(C)N2CCN(C)CC2)c1Cl (stereo not given)
The “Percent Effect” value of the first is lower: -114% for the first, 80.79% for the second.

Compared with `CSCc1cc(F)ccc1CNCc1cccc(O)c1`, `CSCc1cc(F)ccc1CNCc1cccnc1` is lower in “Percent Effect” value: 72.86% for the first, 1.167% for the second.

Going from `CSCc1cc(F)ccc1CNCc1ccncc1` to `CN(C)c1ncccc1CNCc1cccc(O)c1`, the “Percent Effect” value rises from -80.12% to -22.48%.

Going from `CC(C)CCOc1ccc(C(C)NC(=O)CSCC(N)=O)cc1` (stereo not given) to `COc1ccc(C(=O)O)c(OCC(=O)NC(C)c2ccccc2)c1` (stereo not given), the “Percent Effect” value rises from -21.89% to -10.57%.

First: Cc1cc(=O)[nH]c(=O)n1COCc1ccccc1
Second: O=C1CCNc2ccc(F)cc2CN1Cc1ccccc1
The “Percent Effect” value of the first is lower: -164.1% for the first, -35.83% for the second.

Compared with `Cc1ccc(C(=O)N2CC(Oc3ccccc3C)C2)s1`, `Cc1cc(C(=O)N2CC(O)CO2)c2cccc(C)c2n1` (stereo not given) is lower in “Percent Effect” value: -70.19% for the first, -103.4% for the second.

First: COc1ccc(F)cc1CN1CCCC1Cn1nc(C)nc1C (stereo not given)
Second: COc1ccc(F)cc1CN1CCCC(c2cc(C(N)=O)[nH]n2)C1 (stereo not given)
The “Percent Effect” value of the first is lower: -22.72% for the first, -17.41% for the second.

First: O=C(NCC1(O)CCC1)c1cccc(-n2cccn2)c1
Second: Cc1cc(-n2cccn2)ccc1CN1CCC(O)(CN2CCCCC2)C1 (stereo not given)
The “Percent Effect” value of the first is lower: -36.51% for the first, 60.7% for the second.

Going from `CCCn1ccnc1CN1CCCC(O)(CN2CCCC2)C1` (stereo not given) to `CCCn1ccnc1CN1CCC(O)(CN2CCCCC2)C1` (stereo not given), the “Percent Effect” value rises from -81.98% to 17.5%.

Compared with `OC1(CN2CCCC2)CCCN(Cc2cnc(-c3ccccc3)nc2)C1` (stereo not given), `OC1(CN2CCCC2)CCCN(Cc2cnc(-c3ccco3)nc2)C1` (stereo not given) is lower in “Percent Effect” value: 13.01% for the first, -86.93% for the second.

First: COc1ccc(F)cc1CN1CCC(O)(CN2CCCCC2)C1 (stereo not given)
Second: Cc1cc(F)ccc1CN1CCCC(O)(CN2CCCC2)C1 (stereo not given)
The “Percent Effect” value of the first is higher: 69.8% for the first, 66.53% for the second.

Going from `COc1ccc(CN2CCC(O)(CN3CCCCC3)C2)c(C)c1` (stereo not given) to `COc1ccc(F)c(CN2CCCC3(CCN(C(=O)CSC)C3)C2)c1` (stereo not given), the “Percent Effect” value falls from 66.37% to -70.9%.

Going from `COCC(=O)N1CCC2(CCCN(Cc3cc(OC)ccc3F)C2)C1` (stereo not given) to `COc1ccc(C)cc1CC(=O)N1CC[C@@]2(CCCO2)[C@@H](O)C1`, the “Percent Effect” value falls from -77.74% to -95.97%.

Compared with `O=C(NC1CCc2cc(Cl)ccc21)C1CCN(C(=O)C2CC2)CC1` (stereo not given), `Cc1cccc(SC2CCN(C(=O)CCNS(C)(=O)=O)CC2)c1` is lower in “Percent Effect” value: -26.17% for the first, -80.26% for the second.

First: OCC1CCCN(Cc2c(C3CCCC3)[nH]c3ncccc23)C1 (stereo not given)
Second: Fc1ccc(CN2CCCC(Cn3cncn3)C2)c2ncccc12 (stereo not given)
The “Percent Effect” value of the first is higher: 11.34% for the first, -5.261% for the second.

First: Cc1cc(CN2CCN(Cc3ccc(C#N)cc3F)CC2)no1
Second: Cc1ccc2nc(CN3CCC(O)(CN4CCCC4)CC3)cc(O)c2c1
The “Percent Effect” value of the first is higher: -21.87% for the first, -44.54% for the second.

First: CC(C)(C)OC(=O)N1CCN(S(=O)(=O)CCCC#N)C2(CCCCC2)C1
Second: Cc1nn(C)c(N2CCCN(C)CC2)c1CNC(=O)CC(C)(C)C
The “Percent Effect” value of the first is higher: -7.011% for the first, -44.23% for the second.

Going from `Cc1ccc(Cn2c(=O)[nH]c3csnc3c2=O)cc1` to `CN1CCN(Cc2ccc(F)cc2)Cc2cccnc21`, the “Percent Effect” value falls from -6.005% to -11.04%.

Compared with `Cc1nc(CN2CCC3(CC2)C(=O)N(C)CCN3C)cs1.O=C(O)C(F)(F)F.O=C(O)C(F)(F)F.O=C(O)C(F)(F)F`, `Cc1nc(CN2CCC3(CCCN(Cc4ccncc4)C3)C2=O)cs1.O=C(O)C(F)(F)F.O=C(O)C(F)(F)F.O=C(O)C(F)(F)F` (stereo not given) is higher in “Percent Effect” value: -106.3% for the first, -86.96% for the second.

Compared with `c1ccc2sc(N3CCC4(CCCN4Cc4ncc[nH]4)CC3)nc2c1`, `Cn1cc(CN2CCCC23CCN(c2nc4ccccc4s2)CC3)cn1` is higher in “Percent Effect” value: 19.28% for the first, 50.94% for the second.

First: Cc1nc(CN2CCCC23CCN(c2nc4ccccc4s2)CC3)co1
Second: Cc1cc(N2CCC(c3ncc[nH]3)CC2)c2ccccc2n1
The “Percent Effect” value of the first is lower: 8.403% for the first, 61.5% for the second.

Going from `CCOCCOC(C)C(=O)Nc1ccnn1-c1ccccc1C` (stereo not given) to `Cc1cccc(-n2nnnc2C(C)(C)Nc2ccccc2C)c1`, the “Percent Effect” value rises from -67.54% to -66.56%.

Compared with `COc1cc(CCC(=O)NCC2CC2)ccc1OCC(F)(F)F`, `O=C(CCc1ccsc1)NCC1CCN(Cc2cccs2)CC1` is higher in “Percent Effect” value: -33.72% for the first, 58% for the second.

First: Nc1nc(CN2CCCC(Cn3cncn3)C2)nc2ccccc12 (stereo not given)
Second: Clc1ccc(CN2CCCC(Cn3cncn3)C2)c2ncccc12 (stereo not given)
The “Percent Effect” value of the first is lower: -138.6% for the first, 63.13% for the second.

Compared with `Fc1ccc(CN2CCOC(Cn3cncn3)C2)c2ncccc12` (stereo not given), `Fc1ccc(CN2CCCC2Cn2cncn2)c2ncccc12` (stereo not given) is higher in “Percent Effect” value: -95.84% for the first, 10.61% for the second.

First: CCn1nnc2c1C(COC)CN(C(=O)Cc1ccccn1)C2 (stereo not given)
Second: CCn1ncc2c1C(COC)N(C(=O)c1ccsc1)CC2.O=C(O)C(F)(F)F (stereo not given)
The “Percent Effect” value of the first is higher: -16.62% for the first, -121.1% for the second.

Compared with `CNC(=O)C1CCN(S(C)(=O)=O)CC1`, `CC(CNS(=O)(=O)c1cccc(Cl)c1)N1CCN(C)CC1` (stereo not given) is higher in “Percent Effect” value: -158.4% for the first, 77.12% for the second.

Compared with `O=C1CC(c2cccs2)c2sc(C(=O)O)c(-c3ccccc3)c2N1` (stereo not given), `O=C(CC1NC(N2CCc3ccccc32)=NC1=O)Nc1ccc(Cl)cc1` (stereo not given) is lower in “Percent Effect” value: -70.62% for the first, -176.9% for the second.

Compared with `Cc1nc(N2CCCC2)ccc1NCc1ccccn1`, `Cc1cc(N2CCC(c3ncc[nH]3)CC2)nc(N)n1` is lower in “Percent Effect” value: -6.068% for the first, -29.26% for the second.

First: COCCCNC(=O)c1c[nH]c2ccc(OC)cc12
Second: COCCNC(=O)NCc1ccc(OC(C)C)c(F)c1
The “Percent Effect” value of the first is higher: -47.08% for the first, -81.14% for the second.

First: CC1N(c2cnn(C)c2)C(=O)COC12CCN(CC1CC1)CC2.O=C(O)C(F)(F)F (stereo not given)
Second: Cc1occc1C(=O)NCC1OCCc2cn(C)nc21.O=C(O)C(F)(F)F (stereo not given)
The “Percent Effect” value of the first is lower: -75.35% for the first, -17.21% for the second.

Going from `COc1ccc(NC(=O)c2ccc(-n3ncc(C#N)c3N)cc2)cn1` to `Cc1cnc(NC(=O)c2ccc(-n3ncc(C#N)c3N)cc2)s1`, the “Percent Effect” value falls from 80.07% to -56.37%.

First: CCN(CC)C(=O)c1ccc(-n2ncc(C#N)c2N)cc1
Second: O=C(c1ccn(-c2ccc(F)cc2)n1)N(CCO)Cc1cccnc1
The “Percent Effect” value of the first is lower: -24.17% for the first, -20.41% for the second.

Going from `O=C(CSc1ccccn1)N1CCC(OCc2cccnc2)CC1` to `O=C(CCc1ccccc1)NCC1CCN(Cc2ccsc2)CC1`, the “Percent Effect” value rises from -154% to 18.12%.

Compared with `Cn1cnc(S(=O)(=O)NCCC(O)c2ccc3c(c2)OCO3)c1` (stereo not given), `Cc1cc(NC(=O)Cc2ccc3c(c2)OCO3)n(C)n1` is higher in “Percent Effect” value: -141.1% for the first, -77.02% for the second.

First: CC(Nc1cccc(F)c1C#N)c1cccc(S(N)(=O)=O)c1 (stereo not given)
Second: CC(C)Oc1ccccc1-c1cc(CN)ccc1F
The “Percent Effect” value of the first is lower: -56.47% for the first, 60.74% for the second.

Compared with `C[C@]1(O)CCN(Cc2c[nH]cn2)C[C@@H]1Oc1cccc(F)c1`, `COc1cccc(C(=O)N2CCCC2c2ncc3c(n2)CCN(C)C3)c1` (stereo not given) is higher in “Percent Effect” value: -164.2% for the first, -46.26% for the second.

First: CC(C)Oc1ccc(CNC(=O)c2cc(C(N)=O)cs2)cc1F
Second: COc1cccc(Cl)c1-c1cc(CN)ccc1F
The “Percent Effect” value of the first is lower: -80.32% for the first, 65.68% for the second.

Compared with `COc1cccc(-c2cc(CN)ccc2F)c1F`, `NCc1ccc(Oc2cccc(Cl)c2Cl)cc1` is higher in “Percent Effect” value: -75.66% for the first, 19% for the second.

Compared with `O=C(Cn1cc(C2CC2)nn1)N(Cc1ccco1)Cc1cccs1`, `O=C(CCc1ccccc1)NCC1CCN(Cc2cccs2)CC1` is higher in “Percent Effect” value: -76.11% for the first, -10.35% for the second.

Compared with `Cc1cc(N2CCC(c3ncc[nH]3)CC2)cc(C)n1`, `CC(C)n1ccnc1C1CCN(Cc2ccc(Cl)c(F)c2)CC1` is higher in “Percent Effect” value: -30.44% for the first, 33.02% for the second.

First: Cn1nc(C(=O)NC2(c3ccc(Cl)cc3)CCCC2)ccc1=O
Second: Cn1cc(C2(C)CN(Cc3ccc(Cl)c(F)c3)CCO2)cn1 (stereo not given)
The “Percent Effect” value of the first is higher: 37.39% for the first, -40.79% for the second.

Compared with `Cc1nccn1Cc1nnc(C2CCCN(c3ncccc3F)C2)n1C` (stereo not given), `COCc1noc(Cn2c(C3CC3)nc3ccccc32)n1` is higher in “Percent Effect” value: -123.3% for the first, -91.38% for the second.

Going from `O=C(NCCc1nccs1)N1CCC(n2cccc2)CC1` to `O=C(c1ccc2c(c1)COC2)N1CCCN(Cc2cscn2)CC1`, the “Percent Effect” value rises from -128.4% to -90.53%.

Compared with `Cc1nc(CNC(=O)Nc2cc(C(F)(F)F)c[nH]c2=O)cs1`, `Cc1cc(F)ccc1S(=O)(=O)NCC(O)c1cccn1C` (stereo not given) is higher in “Percent Effect” value: -139.2% for the first, -27.19% for the second.

Going from `Cc1cc(Cl)ccc1S(=O)(=O)NCC(C)N1CCN(C)CC1` (stereo not given) to `COc1ccc(S(=O)(=O)NCC(c2cccn2C)N(C)C)c(C)c1` (stereo not given), the “Percent Effect” value falls from 73.33% to 47.32%.

Compared with `O=S(=O)(NCC(O)c1cccs1)c1ccccc1Cl` (stereo not given), `Cc1c(Cl)cccc1S(=O)(=O)NCC(O)c1cccn1C` (stereo not given) is higher in “Percent Effect” value: -35.17% for the first, -3.502% for the second.

Going from `CC(NCCNS(=O)(=O)c1cccc(Cl)c1)C1CCOCC1` (stereo not given) to `CC(=O)N1C[C@H](NS(=O)(=O)c2cccc(Cl)c2)[C@@H](C(C)C)C1`, the “Percent Effect” value falls from 24.26% to -122%.

Compared with `CCc1cc(NCCCOC2CCCC2)ncn1`, `CCOc1ccc2[nH]c(=O)c(CN3CCCCC3C)cc2c1` (stereo not given) is lower in “Percent Effect” value: -19.37% for the first, -50.88% for the second.

Compared with `CN(C)CCN(Cc1cccnc1)C(=O)c1ccn(-c2ccccc2)n1`, `N#CCCN(Cc1cccnc1)C(=O)c1ccn(-c2ccccc2)n1` is lower in “Percent Effect” value: 87.52% for the first, -29.34% for the second.

In the case of `Cc1ncoc1C(=O)N1CCOC(CC2CCCCC2)C1` (stereo not given), the “Percent Effect” value is reported as -117.2%.
